A short description of the assay: small-molecule microarray binders of probe aShh, primary screen, biochemical, biotinylated probe, 635/667 nm fluorescence (AID 1114).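 Also: probe is biotin-labelled aShh protein from a stem cell growth factor screen; measures binding of labelled protein to compounds printed on the slide; score merges feature fluorescence at 667 nm with signal-to-noise.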 The note with it: higher = more signal.
The compound `CCCCCCCCCCC(O)C1C=CC2C(=O)N(C)C(=O)C2N1N1CCCCC1` (stereo not given) registered a composite z-score of 0.0278.

`CCCC[C@@H]1C[C@H]1[C@@H](NC(=O)Cc1ccccc1)c1ccc(Cl)cc1` yielded a composite z-score of 1.47.

For the compound `CC(C)=CCN(C(=O)C#Cc1ccccc1)[C@H](CO)c1ccccc1`, the composite z-score is -0.16.

The compound `COc1ccc(NC(=O)O[C@H]2[C@H](OC(=O)Nc3ccc4c(c3)OCO4)[C@H](OC(=O)Nc3ccc4c(c3)OCO4)[C@@H](OC)O[C@@H]2CO)cc1` showed a composite z-score of 0.0469. As for `CCCC[C@H]1OB(O)C[C@H]2C1=C(C)C[C@H]1C(=O)C=CC(=O)[C@H]12`, the composite z-score turned out to be 0.0278. For the compound `CO[C@H]1O[C@H](CO)[C@@H](OC(=O)Nc2ccccc2)[C@@H]2OC(=O)[C@H](Cc3ccccc3)C/C=C/C[C@@H](Cc3ccccc3)C(=O)O[C@@H]12`, the composite z-score amounted to 0.0639. The compound `C[C@H]1C2[C@H](Cc3ccccc3)NC(=O)[C@]23C(=O)NCC(=O)N2CCC[C@H]2C(=O)NC/C=C\C/C=C/C3[C@@H]2O[C@]12C` (stereo not given in full) showed a composite z-score of -0.2. To `[N-]=[N+]=NCc1ccccc1C[C@]1(C(=O)O)COC(c2ccc(OCCCO)cc2)=N1` belongs -0.341; to `CC(C)CNC(=O)[C@@]1(C)c2ccccc2C(=O)N(Cc2cc(F)cc(C(F)(F)F)c2)[C@H]1c1ccc(CO)cc1`, 0.0639. Under `CN(C)CCCNC(=O)[C@@H]1c2ccccc2C(=O)N(C2Cc3ccccc3C2)[C@H]1c1ccc(CO)cc1` stands 0.0766; under `CCN(CC)c1ccc(N2CC=CC34O[C@@H]5C=CCOC(=O)[C@@H]5[C@H]3C(=O)N(CCO)[C@@H]4C2=O)cc1` (stereo not given in full), 0.0756; under `COc1ccccc1CN1C(=O)c2ccccc2[C@@H](C(=O)NCCCN(C)C)[C@@H]1c1ccc(CO)cc1`, -0.0263. To `COc1cc(OC)c(C(O)C2C=CC3C(=O)N(c4ccccc4)C(=O)C3N2Nc2ccccc2F)cc1Br` (stereo not given) belongs 0.279; to `CC(=O)c1ccc(C(O)C2C=CC3C(=O)NC(=O)C3N2Nc2ccc(Cl)cc2Cl)cc1` (stereo not given), 0.522. `C=CCC(OC(C)=O)[C@@H]1[C@@H](N(Cc2cc3ccccc3o2)C(=O)Cc2ccc(OC)cc2)c2cc(OCCCO)ccc2N1C(=O)Cc1ccc(OC)cc1` (stereo not given in full) displayed a composite z-score of -0.0626. Under `COCCCN1C(=O)[C@@]2(Cc3ccccc31)c1ccccc1C(=O)N(Cc1ccccc1OC)[C@H]2c1ccc(CO)cc1` stands -0.138; under `COc1ccc(C#Cc2ccc3c(c2)[C@]2(C(=O)N3)[C@H](C(=O)Nc3nc4ccccc4s3)[C@H]3C(=O)O[C@H](c4ccccc4)[C@H](c4ccccc4)N3[C@@H]2c2ccc(OCCO)cc2)cc1`, 0.337; under `CC(C)C[C@H]1NC(=O)[C@@H](C)NC(=O)[C@@]23C(=O)N[C@@H](Cc4ccccc4)C2[C@H](C)[C@@]2(C)O[C@H]2C3/C=C/C/C=C\CNC1=O` (stereo not given in full), -0.223. As for `CC(C)C[C@H]1NC(=O)[C@@]23C(=O)N[C@@H](Cc4ccccc4)C2[C@H](C)[C@@]2(C)O[C@H]2C3/C=C/C/C=C\CNC(=O)[C@@H]2CCCN2C1=O` (stereo not given in full), the composite z-score is 0.111. In the case of `COc1ccc(C(O)C2C=CC3C(=O)N(C)C(=O)C3N2Nc2ccc([N+](=O)[O-])cc2[N+](=O)[O-])cc1OCc1ccccc1` (stereo not given), the composite z-score is 0.28. As to `[N-]=[N+]=Nc1ccccc1[C@@H]1OC(c2ccc(OCCCO)cc2)=N[C@]1(Cc1ccccc1)C(N)=O`, the composite z-score was determined as 0.173. To `CN(C)C(=O)[C@@]1(CCS(=O)(=O)c2ccccc2)N=C(c2ccc(OCCCO)cc2)O[C@H]1c1ccccc1N=[N+]=[N-]` belongs 0.199; to `CN1C(=O)[C@]2(CCC(=O)OC(C)(C)C)N=C(c3ccc(OCCCO)cc3)O[C@@H]2c2ccccc21`, 0.275. To `C[N+](C)(C)CCCCCCNC(=O)[C@@H]1C[C@@H]2C(=O)N[C@@H](Cc3ccccc3)C(=O)N2[C@@H]1c1ccc(O)cc1` belongs -0.156; to `CCCC=C(CCC)[C@@H](NS(=O)(=O)c1ccc(Cl)cc1)c1ccccc1`, 0.508; to `CO[C@H]1O[C@H](CO)[C@@H](OC(=O)Nc2ccc(C(F)(F)F)cc2)[C@H](OC(=O)Nc2ccccc2-c2ccccc2)[C@@H]1OC(=O)Nc1ccccc1-c1ccccc1`, 0.199. Under `CC(C)[C@@H](C(=O)O)n1cc(-c2ccccc2)nn1` stands 0.227. `C=CCNC(=O)[C@@H]1[C@H]2C(=O)O[C@H](c3ccccc3)[C@H](c3ccccc3)N2[C@H](c2ccc(O)cc2)[C@@]12C(=O)Nc1ccc(C#CC3(O)CCCCCC3)cc12` came in with a composite z-score of 0.488.

On to `O=C1N(CCS(=O)(=O)c2ccccc2)c2ccccc2[C@@H]2OC(c3ccc(OCCCO)cc3)=N[C@]12CCS(=O)(=O)c1ccccc1`, for which the composite z-score stood at 0.109. Compound `CCOC(=O)C1=CC[C@@H](c2ccccc2)N(S(=O)(=O)c2ccc(C)cc2)[C@H]1C#N` displayed a composite z-score of -0.16. `COc1ccc([Si](C)(C)[C@H]2[C@H](CCO)O[C@@]3(C(=O)N(Cc4ccccc4)c4ccc(N(C=O)c5ccccc5)cc43)[C@@H]2C)cc1` came in with a composite z-score of -0.0769. For the compound `COc1cccc(C[C@H]2C[C@@H](CO[Si](C(C)C)(C(C)C)C(C)C)N3C(=O)[C@@]4(C(C)=O)O[C@@]23[C@@H]2C(=O)N(C)C(=O)[C@@H]24)c1`, the composite z-score came to 0.131.

`C=CC[C@@]1(C(=O)O)N=C(c2ccc(OCCCO)cc2)O[C@@H]1c1ccccc1CN=[N+]=[N-]` displayed a composite z-score of -0.0119. The compound `CCCCNC(=O)c1ccc(C#C[Si](C)(C)C)c(OC(C)=O)c1` returned a composite z-score of 0.0952.

`C=CCNC(=O)[C@H]1[C@@H]2C(=O)O[C@@H](c3ccccc3)[C@@H](c3ccccc3)N2[C@@H](c2ccc(O)cc2)[C@]12C(=O)Nc1ccc(C#CC3=CCCCC3)cc12` had a composite z-score of 0.951.
